Source: PubChem BioAssay AID441 (NMMLSC, 2006)
Hit rate of the full screen: of about 24,000 compounds, about 70 (0.3%) were called active. The full list was thinned out, with actives kept by preference. A number with no mark means an inactive call. No stated cut-off is given here; in the data, active means inhibition above about 30%; inconclusive means no clear call, values can overlap the other calls; inactive means below that.

target: N-formyl peptide receptor 2 (Homo sapiens) (UniProt P25090); assay: human FPRL1 ligands by binding competition, primary screen, cell-based, FPR counter-screen, flow cytometry (AID 441); details: FPRL1-expressing cells, fluorescent ligand binding inhibition, stronger effect = higher value, concentration not given here;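 further: 0% = buffer alone and 100% = receptor blocker peptide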
Sequence (P25090 whole entry, looked up): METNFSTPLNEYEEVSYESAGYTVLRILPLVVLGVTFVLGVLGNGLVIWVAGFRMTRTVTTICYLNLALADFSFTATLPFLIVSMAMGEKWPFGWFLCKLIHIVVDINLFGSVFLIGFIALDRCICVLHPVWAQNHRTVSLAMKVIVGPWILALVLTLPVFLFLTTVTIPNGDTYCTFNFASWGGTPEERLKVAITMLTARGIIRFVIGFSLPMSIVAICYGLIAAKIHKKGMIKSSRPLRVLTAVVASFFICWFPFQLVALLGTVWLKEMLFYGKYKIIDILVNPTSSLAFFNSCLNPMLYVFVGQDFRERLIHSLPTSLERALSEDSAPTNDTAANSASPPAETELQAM

Going from `COc1ccc(CCNC(=O)c2cc(-c3ccc4c(c3)OCO4)on2)cc1OC` to `COc1ccc(CCNC(=O)c2ccc3c(c2)NC(=O)C(N2CCOCC2)S3)cc1OC` (centres undefined), the inhibition rises from -0.8% to 0.3%.

First: COc1cccc(NC(=O)C2CCCN2C(=O)OCc2ccccc2)c1 (centres undefined)
Second: COc1ccc(OC)c(NC(=O)CC(Cc2ccccc2OC)C(=O)O)c1 (centres undefined)
The inhibition of the first is lower: 0.3% for the first, 9.6% for the second.

First: CCOc1ccccc1NC(=O)C1CCN(S(=O)(=O)c2c(C)nn(C)c2C)CC1
Second: CCOC(=O)C1CCN(C(=O)C2CCN(S(=O)(=O)c3c(C)noc3C)CC2)CC1
The inhibition of the first is lower: -6.7% for the first, 10.6% for the second.

Compared with `COc1ccc(C(=O)Nc2nncs2)c(OC)c1`, `COc1ccc(Cc2nnc(NC(=O)Cc3cccs3)s2)cc1` is lower in inhibition: 0% for the first, -1.5% for the second.

Compared with `COc1ccc(NS(=O)(=O)c2ccc(NC(C)=O)cc2)cc1OC`, `COc1ccc(-c2ccc(Nc3ccc(S(=O)(=O)N4CCCC4)cc3)nn2)cc1OC` is lower in inhibition: 6% for the first, 2.7% for the second.

Going from `NC(=O)CCCC1=NS(=O)(=O)c2ccccc2N1` to `CCCn1cc(SCC(N)=O)c2ccccc21`, the inhibition rises from -3.9% to 0.9%.

First: CCN1C(=O)/C(=C2/Sc3ccccc3N2CCCS(=O)(=O)O)SC1=S
Second: CCOC(=O)Nc1ccccc1N1C(=O)c2ccccc2C1=O
The inhibition of the first is higher: 5.6% for the first, -0.1% for the second.

Compared with `CC(=O)c1c(C)c[nH]c1C`, `CCOC(=O)c1ccc2[nH]c(C)c(CN3CCN(C)CC3)c(=O)c2c1` is lower in inhibition: 6% for the first, -3.9% for the second.

First: Cc1cccc(N2CCN(C(=O)c3cc4c(=O)[nH]c5ccccc5c4n3C)CC2)c1C
Second: Cn1c(C(=O)N2CCC(C(N)=O)CC2)cc2c(=O)n(C)c3ccccc3c21
The inhibition of the first is lower: -5% for the first, -1.2% for the second.

First: CCOc1ccc(-c2nnn(CC(=O)N3CCN(c4ccc(F)cc4)CC3)n2)cc1OCC
Second: CCOC(=O)c1ccc(NC(=O)Cn2nnc(-c3ccc(C)cc3)n2)cc1
The inhibition of the first is lower: -1.6% for the first, 3.3% for the second.

Compared with `CCOC(=O)N1CCN(C(=O)c2ccc3nc4cc(Cl)ccc4c(=O)n3c2)CC1`, `Cn1c(=O)cc(SCC(=O)N2CCN(C(=O)c3ccco3)CC2)c2ccccc21` is higher in inhibition: -10% for the first, -1.6% for the second.

Going from `CCOc1ccc(C2C(C(=O)NC)=C(C)Nc3nc4ccccc4n32)cc1OC` (centres undefined) to `COc1cccc(-c2nc3n(n2)C(c2ccccc2Cl)C(C(N)=O)=C(C)N3)c1` (centres undefined), the inhibition rises from -2.9% to -2.8%.

Compared with `O=C(NCCCN1CCN(Cc2ccccc2)CC1)C1CCN(S(=O)(=O)N2CCCC2)CC1`, `c1ccc(CCn2nnnc2CN2CCN(C3CCCC3)CC2)cc1` is lower in inhibition: 2% for the first, -2.3% for the second.

Compared with `COc1cccc(CN2C(=O)CCC2(C)C(=O)NC2CCCCCC2)c1` (centres undefined), `COc1ccc(-c2nnc(SCC(=O)NC3CCCCC3)o2)cc1OC` is lower in inhibition: 7.7% for the first, 2.7% for the second.

Going from `Cc1cc(N2C(=O)C(=O)/C(=C(/O)c3ccc(Cl)cc3)C2c2cccc(Br)c2)no1` (centres undefined) to `COc1ccc(C2/C(=C(/O)c3ccccc3)C(=O)C(=O)N2c2ncccn2)cc1OC` (centres undefined), the inhibition falls from -2.5% to -2.7%.

First: Cn1c(=O)c2[nH]c(NCC3CCCO3)nc2n(-c2ccccc2)c1=O (centres undefined)
Second: CC1Cc2nc(SCC(=O)Nc3ccccc3F)n(C)c(=O)c2S1 (centres undefined)
The inhibition of the first is higher: -0.4% for the first, -4.6% for the second.

Going from `CCOC(=O)c1oc2ccccc2c1NC(=O)c1cccs1` to `CC1=C(C(=O)Nc2ccccc2)C(c2cccs2)C(C#N)=C(SCC#N)N1` (centres undefined), the inhibition rises from -9.1% to -2.4%.

Going from `CC(NC(=O)COc1ccccc1)C(=O)NC1=NCCS1` (centres undefined) to `CC1=Nn2c(nnc2-c2ccccc2)SC1`, the inhibition falls from 5.2% to 4.7%.

Going from `CCN(CC)CCNC(=O)C1c2ccccc2C(=O)N(C)C1c1cn(C)c2ccccc12` (centres undefined) to `CN1C(=O)c2ccccc2C(C(=O)NCCCN2CCCC2)C1c1c[nH]c2ccccc12` (centres undefined), the inhibition falls from 9.3% to -4.5%.

First: Cc1cccc(NC(=O)CSc2nnc(NC(=O)CN3CCOCC3)s2)c1
Second: O=C1CC(c2ccccc2)CC(O)=C1C=NCCN1CCOCC1 (centres undefined)
The inhibition of the first is higher: 8.7% for the first, 1.2% for the second.

Compared with `COc1ccccc1C(=O)NCCn1cc(SCC(=O)NCc2ccco2)c2ccccc21`, `O=C(NCc1ccco1)c1cccn2c(=O)c3cc(Br)ccc3nc12` is lower in inhibition: 2.6% for the first, -9.9% for the second.

Compared with `COC(=O)C1=C(C)OC(N)=C(C#N)C1c1cc(OC)ccc1OC` (centres undefined), `COc1ccc(CCNC(=O)CSc2nnc(CNC(=O)c3cccs3)o2)cc1OC` is lower in inhibition: 5.9% for the first, 1.2% for the second.

Compared with `COC(=O)c1cn(C)c2ccc(S(=O)(=O)N3CC(C)CC(C)C3)cc2c1=O` (centres undefined), `Cc1ccc(S(=O)(=O)n2nc(OC(=O)C(C)(C)C)cc2N)cc1` is lower in inhibition: 8.5% for the first, -2.2% for the second.

Compared with `Cc1c(C(=O)Nc2ccccc2Cl)oc2ccc(S(=O)(=O)N3CCC4(CC3)OCCO4)cc12`, `O=C1CCc2cc(S(=O)(=O)N3CCC(C(=O)NCc4ccccc4Cl)CC3)ccc2N1` is higher in inhibition: -12.5% for the first, -0.3% for the second.

Compared with `CCOC(=O)n1c(SCC(=O)N(CC)CC)nc2ccccc21`, `CCN(CC)C(=O)CCC(=O)Nc1ccc(C(=O)OC)cc1` is higher in inhibition: -1.8% for the first, 4.2% for the second.

Going from `O=C(NCc1cccs1)c1ccc2c(c1)ncn2C1CCCC1` to `Cc1ccc(-c2nc(CS(=O)CC(=O)NC3CCCC3)c(C)o2)cc1` (centres undefined), the inhibition falls from 2.8% to 1.4%.

First: O=C(CN1C(=O)CCS(=O)(=O)c2ccccc21)NCc1ccc(F)cc1
Second: CN(Cc1ccccc1)C(=O)CCNC(=O)Cn1cnc2ccccc2c1=O
The inhibition of the first is higher: 1.5% for the first, -4.8% for the second.

First: O=C(C1=C(O)C(=O)N(Cc2ccccc2)C1c1cccnc1)c1ccco1 (centres undefined)
Second: O=C(Nc1ccccc1)N(Cc1cccnc1)Cc1ccco1
The inhibition of the first is lower: 1.3% for the first, 3.6% for the second.

Compared with `CCOC(=O)c1ccn(-c2nc(-c3ccco3)cc(C(F)(F)F)n2)n1`, `CCOc1nc(OCC)nc(-n2cc(-c3ccccc3)nn2)n1` is higher in inhibition: 2.5% for the first, 3% for the second.

First: O=C(CCN1C(=O)c2ccncc2C1=O)Nc1ccc2c(c1)OCCO2
Second: CCOC(=O)c1cccc(NC(=O)CN(c2ccc(C)cc2)S(=O)(=O)c2c(C)noc2C)c1
The inhibition of the first is higher: 9.6% for the first, -3% for the second.

First: CCN1CCN(c2ncnc3c2oc2nc(C)c4c(c23)CC(C)(C)OC4)CC1
Second: CCN1CCN(Cc2c(O)ccc3c(=O)c(-c4ccc(OC)c(OC)c4)c(C(F)(F)F)oc23)CC1
The inhibition of the first is higher: 1.2% for the first, -3.1% for the second.

First: CCOc1ccc(NC(=O)CCS(=O)(=O)c2cccc3nsnc23)cc1
Second: CCOc1ccc(OCC)c(NC(=O)CN(C)S(=O)(=O)c2cccc3nsnc23)c1
The inhibition of the first is higher: -3.1% for the first, -4.8% for the second.

Going from `Cn1c(=O)[nH]c(=O)c2c1nc(CN(Cc1ccccc1)Cc1ccccc1)n2CCN1CCOCC1` to `Cc1ccccc1CSc1nnc(Cn2c(=O)sc3ccccc32)n1C`, the inhibition rises from -0.1% to 5.5%.

First: C/C(=N\O)C1(C)N(O)C(C)(C)C(c2ccc(Br)cc2)=[N+]1[O-] (centres undefined)
Second: CC(C)COC(=O)C1C2C=CC3(CN(C(C)c4ccc(Br)cc4)C(=O)C13)O2 (centres undefined)
The inhibition of the first is lower: 1.1% for the first, 17.2% for the second.

Compared with `Cc1ncn(C23CC4CC(CC(O)(C4)C2)C3)n1`, `Cc1cc(=O)n2nc(N3CCCC(C(=O)NCCC4=CCCCC4)C3)sc2n1` (centres undefined) is lower in inhibition: 8.2% for the first, 3% for the second.

First: CC(C)Nc1nc(N(c2ccccc2)c2ccccc2)nc(-n2ccnc2)n1
Second: CCOC(=O)C1CCCN(Cc2nc(N)nc(Nc3ccc(C)cc3)n2)C1 (centres undefined)
The inhibition of the first is lower: -7.8% for the first, -0.4% for the second.

First: CCOC(=O)c1[nH]c2c(c1C)C(=O)CC(c1ccc(N(C)C)cc1)C2 (centres undefined)
Second: CCOC(=O)c1cc2cc(-c3c(C(=O)OCC)oc4cc(O)cc(O)c4c3=O)ccc2o1
The inhibition of the first is lower: -0.6% for the first, 1.4% for the second.

First: CC1C=CCC2C(=O)N(c3cccc(C(=O)N4CCCCCC4)c3)C(=O)C12 (centres undefined)
Second: Cc1ccc2cc3cc(C(=O)N4CCCCCC4)oc3nc2c1
The inhibition of the first is lower: -6.5% for the first, 3.2% for the second.

Going from `O=C1NC(c2ccncc2)Nc2sc3c(c21)CCCC3` (centres undefined) to `COCCCN(C(=O)Cn1ncc2c(=O)oc3ccc(C)cc3c21)C(C)c1ccncc1` (centres undefined), the inhibition falls from 0.8% to -4.1%.

First: Cc1nc2ncnn2c(C)c1CCC(=O)N1CCN(C(=O)c2ccco2)CC1
Second: CCn1c(SCC(=O)Nc2ccccc2F)nc2c(c1=O)SC(C)C2 (centres undefined)
The inhibition of the first is lower: -3.3% for the first, 4.3% for the second.

Going from `CCCCN(CC)C(=O)CN(C)S(=O)(=O)c1cccc2nsnc12` to `CCCCOc1ccc(C(=O)NCc2ccco2)cc1`, the inhibition falls from 1% to -9.3%.

Compared with `CCn1ncc(Br)c1C(=O)Nc1cc(C)ccc1F`, `Cc1cc(Nc2ccccc2)n(CCC#N)n1` is higher in inhibition: -0.1% for the first, 9.1% for the second.

First: CC(=O)N(CC1CCCO1)C1(C(=O)NC2CCCC2)CCCCC1 (centres undefined)
Second: C/C(=C(\C#N)C(=O)NCCCN1CCOCC1)N(C)C
The inhibition of the first is higher: 4% for the first, -7.6% for the second.

First: Cc1cccc(C2c3c(n(C)c(=O)n(C)c3=O)N=C3c4ccccc4C(=O)C32)c1 (centres undefined)
Second: Clc1ccc(Cn2ncc3c(NCc4cccnc4)ncnc32)cc1
The inhibition of the first is higher: -4.5% for the first, -5.1% for the second.

Going from `C=CCNC(=O)CSc1nc2sc(C)c(C)c2c(=O)[nH]1` to `O=C(Cc1nn[nH]n1)NCCC1=CCCCC1`, the inhibition rises from -8.9% to 3.2%.

With `CCOc1ccc(OCC)c(NC(=O)C2CCN(S(=O)(=O)c3c(C)noc3C)CC2)c1` the inhibition was 30.8% (active).
For `COc1ccc(CC(=O)Nc2ccc(-c3nnc(-c4ccc(C)cc4)o3)cc2)cc1`, the inhibition was 51.1% (active).
`COC(=O)[C@H](C(C)C)n1c(C)c(C(C)=O)c(C(C)=O)c1C` was tested, and the inhibition was 31.1% (active).
With `Cc1cccc(Nc2ccccc2C(=O)NCc2ccco2)c1C` the inhibition was 34.3% (active).
